Source: PubChem
A selection: hits, their analogues and other compounds. The true share with any hit is near 12%.
USP28 block: blocks human USP28 ubiquitin-rhodamine cleavage; Q96RU2; purified USP28, Ub-rhodamine cleavage fluorescence, 30 min; inhibition, % at 25 µM; hit rate 3% among 47,000
USP30 block: inhibitors of human USP30 deubiquitinase. Q70CQ3. purified USP30, Ub-rhodamine cleavage fluorescence. inhibition, % at 25 µM. hit rate 5.3% among 47,000. AID 1645860
Target sequence (Q70CQ3 whole entry, looked up): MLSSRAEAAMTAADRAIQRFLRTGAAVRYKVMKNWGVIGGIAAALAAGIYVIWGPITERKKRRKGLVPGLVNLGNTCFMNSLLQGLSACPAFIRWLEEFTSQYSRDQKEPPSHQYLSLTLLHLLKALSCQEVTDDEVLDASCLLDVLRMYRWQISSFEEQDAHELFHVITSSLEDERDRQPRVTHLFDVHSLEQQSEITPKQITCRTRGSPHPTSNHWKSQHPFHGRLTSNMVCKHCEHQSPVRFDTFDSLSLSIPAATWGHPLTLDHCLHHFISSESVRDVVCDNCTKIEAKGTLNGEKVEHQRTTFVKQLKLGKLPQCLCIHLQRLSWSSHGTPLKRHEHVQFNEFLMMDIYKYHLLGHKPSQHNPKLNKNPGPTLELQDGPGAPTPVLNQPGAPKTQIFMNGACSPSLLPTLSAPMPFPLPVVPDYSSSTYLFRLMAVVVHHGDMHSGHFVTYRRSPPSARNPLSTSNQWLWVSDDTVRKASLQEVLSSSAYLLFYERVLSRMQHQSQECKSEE
OTUD3 inh: inhibitors of human OTUD3 deubiquitinase. hit rate 0.7% among 47,000. inhibition, % at 25 µM. purified OTUD3, Ub-rhodamine fluorescence, 2 h. Q5T2D3
USP17 block: inhibitors of human USP17 deubiquitinase; A8MUK1; purified USP17, Ub-rhodamine cleavage fluorescence, 3 h; inhibition, % at 50 µM; hit rate 6.5% among 47,000; AID 1645855
Starred values were filed as active, the others as inactive; i = inactive; . = no result given. Cut-off read from the data, not from the text of the source: active = inhibition above about 30%; inactive = the rest.

SMILES	USP28 block	USP30 block	OTUD3 inh	USP17 block
CC(=O)Nc1ccc(NC(=O)CCc2c(C)c3c(C)nn(-c4cccc(F)c4)c3n(C)c2=O)cc1	-2	7	0	7
O=C(c1ccc(S(=O)(=O)N2CCCCC2)cc1)c1nnc(-c2ccc(Cl)cc2)o1	11	30*	14	0
COc1cccc(CNC(=O)N2CCCN(c3nc4cccnc4s3)CC2)c1	10	10	2	4
Cc1cc(CC2COCCN(C(=O)c3ccc4c(c3)OCO4)C2)ncn1 (stereo not drawn)	-2	-4	6	4
O=C1NCc2ccccc2CC12CCN(Cc1cccc3ccccc13)C2 (stereo not drawn)	20	32*	8	10
COc1ccc2c(c1)[nH]c1c(=O)n(Cc3cccnc3)cnc12	18	29	10	11
Cc1cccc(C(=O)N2CCCCC2c2nnc(-c3ccncc3)o2)c1 (stereo not drawn)	3	-18	-2	-7
CC(C)c1ccc(/C=C/C(=O)N2CCc3ccccc3C2)cc1	29	36*	27	54*
O=C(Nc1ccc2c(c1)OCCO2)c1c(-c2ccccc2)nnc2ccccc12	-5	-12	-7	31*
O=C(Nc1ccc2c(c1)OCO2)c1cccc(S(=O)(=O)N2CCCCCC2)c1	9	11	12	10
Cc1cccc(NC(=O)CSc2nnc(Cc3ccccc3)n2C2CCCCC2)c1	3	19	7	8
COCCCN1Cc2cc3cc(OC)ccc3nc2OCC1=O	8	5	4	15
CCCCNC(=O)c1ccc(Nc2cc(C)nc3nc(-c4cccnc4)nn23)cc1	19	47*	13	0
COc1cc(O)c2c(c1)C1=CC(=O)C(O)=C[C@]1(C)OC2=O	36*	48*	41*	46*
O=C(NCc1ccccn1)C1CCN(c2cncnc2N2CCCCC2)CC1	41*	-29	-11	-16
COc1cc2c(cc1OC)C(c1cccs1)N(CC(=O)N1CCNC1=O)CC2 (stereo not drawn)	-86	-167	-26	-45
Cc1cc(CN2CC[C@H]3O[C@@H](C(=O)NCc4ccco4)CC[C@H]32)no1	-18	-6	-14	-35
CCCCCCCc1cc(O)cc(OC(=O)c2c(CCCCCCC)cc(O)cc2O[C@H]2O[C@H](C(O)CO)[C@@H](O)[C@@H]2O)c1 (stereo partly drawn)	83*	-33	0	40*
O=C1N(Cc2ccc(F)cc2)CCN1c1ccc2c(c1)OCO2	48*	20	12	11
O=[N+]([O-])c1c(NCc2ccccc2)cc(N2CCN(CCO)CC2)c2nonc12	2	14	1	6
CCc1nc(SCC(=O)Nc2cc(Cl)ccc2C)c2oc3ccccc3c2n1	14	68*	22	54*
COc1ccc(-c2cc(C(=O)Nc3ccnn3Cc3ccccc3)no2)cc1	-3	32*	0	37*
CCc1nnc(NC(=O)Cn2ncc3ccccc32)s1	15	0	18	0
Cc1ccccc1CCN(C(=O)c1ccco1)C(C(=O)NC1CCCCC1)c1ccc(F)cc1 (stereo not drawn)	-60	-258	-68	-24
COc1cccc(NC(=O)Cn2nc3c4c(C)c(C)sc4ncn3c2=O)c1	-6	-24	-2	2
SMILES	USP28 block	USP30 block	OTUD3 inh	USP17 block
O=S(=O)(NCCc1csc(-c2cccnc2)n1)c1ccc2ccccc2c1	-22	-73	-17	-14
COc1ccccc1NC(=O)C1=C(C)Nc2nc(-c3ccc(N(C)C)cc3)nn2C1c1ccncc1 (stereo not drawn)	3	30*	15	40*
CC(NC(=O)c1ccccc1)c1nc2ccccc2[nH]1 (stereo not drawn)	.	.	-4	-7
Cc1ccc(NC(=O)CCc2nc(CSc3nnc(-c4ccccc4)o3)no2)cc1	4	15	4	6
O=C(OCC(=O)N1CCC(Cc2ccccc2)CC1)c1ccc2c(c1)S(=O)(=O)N=C1CCCCCN12	21	49*	7	2
CNC(=O)c1sc2nccnc2c1C1CCN(c2ccnc(C)n2)CC1	.	.	3	-8
Cc1noc2nc(C)n(CC(=O)NCC(C)c3ccccc3)c(=O)c12 (stereo not drawn)	1	-3	4	3
CCOC(=O)c1ccc(S(=O)(=O)N2CCC(C(=O)OC(C)C(=O)Nc3cccc([N+](=O)[O-])c3)CC2)cc1 (stereo not drawn)	42*	83*	15	8
Cc1cn[nH]c1C1CCCCN1C(=O)CCc1c(C)n[nH]c1C (stereo not drawn)	-6	0	-3	3
CC(C)(C)OC(=O)N1CCC[C@H]1C(=O)N1CCC(C(=O)N[C@@H](CC(N)=O)C(=O)O)(c2ccccc2)CC1	11	32*	9	12
COc1ccc(CCNC(=O)Cn2c(=O)c3sccc3n(Cc3cccc([N+](=O)[O-])c3)c2=O)cc1OC	11	44*	30	16
O=C1C[C@@H]2O[C@H](CNC(=O)[C@@H]3CN(CCN3C(=O)C3CCOCC3)C(=O)[C@@H]3C[C@@H](CN3C3CCCCC3)N1)[C@@H](O)[C@H]2O	-86	-391	-68	-96
